Screening results deposited in PubChem BioAssay by National Center for Advancing Translational Sciences (NCATS).
D1 PAM: human D1 dopamine receptor positive modulation; P21728; potentiation, % at 10 µM; 360,000 tested, 0.036% active; HEK293 TREx D1 cells, calcium flux, dopamine EC20 potentiation; in the data active = potentiation above about 30%; also: 0% is about no effect
TRHR ag: TRH receptor (human) agonism | P34981 | TRHR cells, calcium flux fluo-8, FDSS agonist mode | activation, % at 2 µM | 360,000 tested, 0.18% active | AID 493084; also: 0% is about no effect
Target sequence (P34981 whole entry, looked up): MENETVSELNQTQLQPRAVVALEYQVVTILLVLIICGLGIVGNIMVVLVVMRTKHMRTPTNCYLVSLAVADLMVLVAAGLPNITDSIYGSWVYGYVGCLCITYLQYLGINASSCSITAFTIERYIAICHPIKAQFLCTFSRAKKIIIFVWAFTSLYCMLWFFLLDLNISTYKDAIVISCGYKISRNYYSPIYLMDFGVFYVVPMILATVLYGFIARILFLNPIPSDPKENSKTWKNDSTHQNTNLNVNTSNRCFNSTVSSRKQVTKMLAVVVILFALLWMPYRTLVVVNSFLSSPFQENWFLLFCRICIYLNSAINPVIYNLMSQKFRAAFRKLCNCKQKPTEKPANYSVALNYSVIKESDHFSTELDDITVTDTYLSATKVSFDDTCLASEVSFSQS
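Steps: seed TRHR cells overnight; add fluo-8 no-wash Ca dye, RT 30 min–1.5 h; record 10 s baseline; pin-transfer compounds; monitor fluorescence 1 cycle/s for the agonist window. Calcium increases flag candidate agonists.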
D1 antag: blocks dopamine activation of the human D1 receptor. 360,000 tested, 3.2% active. AID 504652. activity change, negative = inhibition, % at 10 µM. P21728. HEK293 TREx D1 cells, calcium flux, dopamine EC80; hits give low values; in the data active = activity change below about -30%; also: % is scaled to controls: 0 for no effect and ±100 for the full control effect
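Inducible Hek293 Trex D1 cells (tetracycline, overnight, 30 C). Calcium dye 30–90 min RT. Antagonist mode: EC80 dopamine added after 180 s compound read.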
D1 agonist: human D1 receptor agonism. HEK293 T-REx D1 cells, calcium flux, agonist mode. P21728. 360,000 tested, 1% active. activation, % at 2 µM; also: 0% is about no effect
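Tetracycline-induced HEK293 TREx D1 cells, force-coupled to calcium signalling, were dye-loaded with a no-wash calcium kit. Compound was pin-added after a 10 s baseline. Fluorescence was read kinetically at 1 cycle/s for 180 s, with calcium rises flagged as agonism.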
TRHR enhancer: allosteric enhancers of human TRH receptor. TRHR cells, fluo-8 calcium fluorescence, EC20 TRH enhancement. 360,000 tested, 0.66% active. enhancement, % at 2 µM. AID 493056. P34981; in the data active = enhancement above about 30%; also: 0% is about no effect
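Enhancer read-out: after compound pinning and an initial kinetic agonist-mode read, an EC20 of TRH (10 nM final) was injected and fluo-8 calcium signal (Ex 480/Em 530) followed at 1 s/cycle for 100 cycles in TRHR-expressing cells.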
* = called active by the depositor; ! = not confirmed by another sample. Only some compounds are listed: those with a hit (about 4.6% of all), similar ones and a draw of the others. Rule as the data show it, unless noted: active = activation above about 30%; inactive = the rest.

`COc1ccc(NC(=O)Nc2c(C)n(C)n(-c3ccccc3)c2=O)cc1` gave D1 PAM -4, TRHR ag 0, D1 antag -7, D1 agonist -2 and TRHR enhancer -3.
For COc1ccccc1OCCSc1nc2ccc([N+](=O)[O-])cc2s1 the results were D1 PAM -14, TRHR ag 0, D1 antag -57*, D1 agonist 3 and TRHR enhancer -5.
For Cc1nc(N2CCCC2)ncc1C(=O)Nc1ccccc1 the results were D1 PAM 0, TRHR ag 0, D1 antag 6, D1 agonist -1 and TRHR enhancer 3.
Screening CN(C)S(=O)(=O)c1ccc(NC(=O)C2CC3C=CC2C3)cc1 (stereo unspecified) returned D1 PAM -2, TRHR ag 0, D1 antag -30*, D1 agonist 1 and TRHR enhancer 6.
For Cc1ccc(S(=O)(=O)N(C)c2ccc3sc(C)nc3c2)cc1 the results were D1 PAM -7, TRHR ag -1, D1 antag 1, D1 agonist 6 and TRHR enhancer 38*.
CC(=O)N1c2ccccc2CC1C(=O)N1CCN(c2cccc(Cl)c2)CC1 (stereo unspecified) was read as D1 PAM -1, TRHR ag 0, D1 antag -1, D1 agonist 2 and TRHR enhancer -1.
Screening S=C(NCCN(C1CCCCC1)C1CCCC1)Nc1cccc(Cl)c1 returned D1 PAM -4, TRHR ag 3, D1 antag 11, D1 agonist 31* and TRHR enhancer 2.
Screening Cc1ccc(C)c(NC2=NC3(CCCCC3)N=C(N)N2)c1 returned D1 PAM -12, TRHR ag 0, D1 antag -5, D1 agonist -4 and TRHR enhancer -3.
Screening O=C1NC(=S)S/C1=C/c1ccc(OC(=O)c2ccco2)cc1 returned D1 PAM -7, TRHR ag -1, D1 antag -30*, D1 agonist 11 and TRHR enhancer 0.
Screening Cc1ccccc1NC(=O)Nc1ccc2c(c1)OCO2 returned D1 PAM -7, TRHR ag 1, D1 antag -20, D1 agonist 2 and TRHR enhancer -2.
`Cc1ccc2oc3c(c(=O)c2c1)C(c1cccc(O)c1)N(Cc1ccccc1Cl)C3=O` (stereo unspecified) gave D1 PAM 1, TRHR ag 0, D1 antag -55*, D1 agonist 1 and TRHR enhancer 11.
Screening Cc1cc(=O)n2nc(N(C)CC(=O)NCc3ccc(Cl)cc3)sc2n1 returned D1 PAM -1, TRHR ag 1, D1 antag -7, D1 agonist 0 and TRHR enhancer 4.
`CN1/C(=C\C=Nc2ccc3ccccc3c2)C(C)(C)c2ccccc21` gave D1 PAM 11, TRHR ag 1, D1 antag 14, D1 agonist 8 and TRHR enhancer -2.
`Cc1ccc(S(=O)(=O)NCCCC(=O)O)cc1` gave D1 PAM 2, TRHR ag 0, D1 antag -32*, D1 agonist 0 and TRHR enhancer 19.
Screening Cc1cccc(Oc2nccc(C(F)(F)F)c2C(=O)Nc2ccc(F)cc2F)c1 returned D1 PAM 3, TRHR ag 0, D1 antag -54*, D1 agonist 3 and TRHR enhancer 5.
CCc1c(C)sc2c1CCN(Cc1ccccc1F)C2c1ccccc1 (stereo unspecified) was read as D1 PAM 0, TRHR ag 0, D1 antag -4, D1 agonist 4 and TRHR enhancer 5.
For O=C(O)/C=C/c1cccnc1 the results were D1 PAM -4, TRHR ag 1, D1 antag -80*, D1 agonist 1 and TRHR enhancer -1.
Screening CCN(Cc1ccccc1)C(=O)Nc1ccc2c(c1)N(C)C(=O)c1ccccc1S2 returned D1 PAM -3, TRHR ag 0, D1 antag -2, D1 agonist -1 and TRHR enhancer -2.
